# Screening results as filed in PubChem BioAssay.
# Only a selection was taken, and hits are over-represented in it overall.
# Pf Dd2 inh – inhibitors of Plasmodium falciparum Dd2 growth. P. falciparum Dd2 growth, SYBR Green, 72 h. Potency, µM (series often up to 28.9 µM), inactives show at the top dose activity, negative = inhibition, usual class: inhibitors. 120,000 compounds, 4.3% hits; active = well fitted inhibition curve with a large enough effect;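 also: plate controls were DMSO vehicle for no effect and reference drug for full effect; nearly all actives have a fitted effect of over 65% in size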
#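 Infected erythrocytes (Dd2, 0.3% parasitemia, 2.5% hematocrit final) are added to compound in RPMI-1640/Albumax II medium, grown 72 h at 37C in low oxygen, then lysed with saponin/Triton-X containing SYBR Green and read by fluorescence.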
# * hit, by the source's call; i = inactive; [ ] = remark or other dose. Potency is read from the fitted curve at half-maximal effect.
SMILES,Pf Dd2 inh
Cc1cc(C)c(Cn2c3ccccc3c3cnn(CC(=O)NCc4ccc(Cl)cc4)c(=O)c32)c(C)c1,7.9µM*
COc1ccc(C(=O)Nc2ccc3nc4c(c(Nc5ccc(OC)c(OC)c5)c3c2)CCCC4)c(OC)c1,-8%
O=C1NC(=NC2CCCC2)C2(CCCN(CC3CCCCC3)C2)N1c1cc(F)cc(F)c1 (centres undefined),4.5µM*
Cc1cnn(C)c1S(=O)(=O)NC1CC(c2cc(N3CCCC3)ncn2)C1 (centres undefined),-28%
N#Cc1ccc(CN2CCC3(C2)C(=O)Nc2ccccc23)cc1 (centres undefined),-10%
Cc1ccn2c(=O)c(C(=O)NCc3ccccc3Cl)c(O)nc2c1,38%
CCc1ccccc1NC(=O)N1CC(c2nnc(-c3ccncc3)o2)C2(CCOCC2)C1 (centres undefined),-13%
Cc1ccoc1C(=O)N[C@@H]1CN(c2ncccn2)C[C@H]1CO,29%
Cc1nccn1CCNC(=O)c1ccc(N2CC3CC(C2)[C@H]2CCCC(=O)N2C3)nc1 (some centres undefined),7%
Cc1cc(C)cc(C(=O)NCCn2ccn3nc(-c4ccc(C)cc4C)cc3c2=O)c1,-4%
CCCn1c(C)cnc1CC1CCCN(C(=O)CC2CCCC2)C1 (centres undefined),-21%
CC1CCCCN1C(=O)Cn1ncc2c3ccccc3n(Cc3ccccc3F)c2c1=O (centres undefined),13µM*
C[C@H]1[C@@H]2[C@@H](O)C([C@H](C)C(=O)NCc3ccccn3)CC[C@@]2(C)CC[C@@H]1NC(=O)c1ccc(C#N)cc1 (some centres undefined),8.9µM*
Cc1cc(C)cc(NC(=O)Cn2c(-c3cccc(Cl)c3)nc(C)c(CCO)c2=O)c1,10µM*
CCCCN(CCCNC(=O)c1cc(Nc2ccc(OC)c(OC)c2)nc2ccccc12)Cc1ccccc1,2.2µM*
O=C(CN1C(=O)NC2(CCCCC2)C1=O)NC1CCc2ccccc21 (centres undefined),-11%
COc1cccc(C(=O)Nc2cc3c(cc2C(=O)c2ccc(C)cc2)OCCO3)c1,4%
CC(C)c1ccc(CNC(=O)c2noc(-c3ccc4c(c3)OCO4)n2)cc1,i
CC(=O)N1CC2(CCCN(Cc3ccc(Cl)cc3)C2)Cc2ccccc21 (centres undefined),-14%
Cc1cc(NC(=O)CSc2nc3c([nH]c4ccccc43)c(=O)n2-c2ccc(Cl)cc2)no1,-3%
O=C(NCc1ccc(F)cc1)c1ccc(Nc2nc3ccccc3n3nnnc23)cc1,-21%
CS(=O)(=O)N1CCC(OC2CCN(C(=O)NCCc3ccccc3)CC2)CC1,-8%
CC(=O)Nc1ccc(C(=O)NC2CCN(c3cc(-c4ccc(F)cc4)[nH]n3)C2)cc1 (centres undefined),-24%
Cn1nccc1C(=O)N[C@@H]1CN(c2ncccn2)C[C@H]1CO,2.5µM*
O=C(c1ccc(Oc2ccccc2)cc1)N1CCNc2cnc(Nc3cccnc3)nc2C1,13µM*
SMILES,Pf Dd2 inh
O=C(N1CCC(Cc2nc(C3CC3)n[nH]2)CC1)C1(c2ccccc2)CC1,i
CCCc1noc(-c2cccn3c(CNC(=O)c4cc(Cl)ccc4F)nnc23)n1,i
Cc1ccc(-n2ncc(C(=O)Nc3ccc4c(c3)OCO4)c2C2CCN(C(=O)OC(C)(C)C)CC2)cc1,-18%
COc1ccc(-c2nc3ccccc3o2)cc1NC(=O)COc1ccc(C(C)(C)C)cc1,7.9µM*
CN(C)[C@@H]1CN(C(=O)c2ccsc2)CC[C@]1(O)c1ccccc1,i[5.79 µM]
O=C(c1ccc(C(F)(F)F)cc1)N1CCCC2(CC(c3cccc(C(F)(F)F)c3)=NO2)C1 (centres undefined),9%
CN(C)c1ccc(C(=O)N[C@H]2C[C@H]3C(=O)NC[C@@H](CCC(=O)NCc4ccc(F)cc4)N3C2)cc1,-6%
Cc1nn(-c2ccccc2)c(Oc2ccc(F)cc2F)c1CCC(=O)NCC1CC1,-16%
CC(=O)N1CCCC2(CN[S+](=O)([O-])c3cccnc3O2)C1 (centres undefined),-15%
Cc1cc(Cl)ccc1OCC(=O)N1[C@@H]2CC[C@H]1CC(NC(=O)c1ccncc1)C2 (some centres undefined),i
COc1ccc(/C=C/c2ccc3c(c2)C(=O)N2CC[C@H](NC(=O)CCC(=O)O)[C@H]2C(=O)N3)cc1,-15%
COc1ccc(CN(C)Cc2ccncc2C)c(OCC(O)CN2CCCC2)c1 (centres undefined),2.8µM*
CCCSc1ncc(CN2CCCC(c3nnc(CN(C)C)n3C)C2)cn1 (centres undefined),8%
COc1cccc(-n2c(SCC(=O)c3ccccc3)nc3c([nH]c4ccccc43)c2=O)c1,8%
COc1ccc(-c2noc([C@@H]3CCCN3C(=O)c3cccc(C)c3)n2)cc1,-7%
Cc1ccc(NC(=O)N2CC(C(=O)N(C)C)C3(CCOCC3)C2)cc1C (centres undefined),6%
O=C(NC1CCCC1)N1CCCCC12Cc1ccccc1NC2=O (centres undefined),-2%[44.1 µM]
CCNC(=O)N1CCC2(CC1)CC(N(C)Cc1ccccc1)CCO2 (centres undefined),-8%
Cc1cc(Nc2ccccc2Cl)n2nc(-c3ccco3)nc2n1,-28%
CN(C)c1cccc(-c2cnc(Nc3cccnc3)c3c2CCO3)c1,13µM*
COC(=O)c1cc2n(n1)CCN(C(=O)C(C)Oc1ccccc1)C2 (centres undefined),-1%
O=C(Nc1cccc(F)c1)C1CCN(C(=O)c2ncn3c2COC(c2ccccc2)C3)CC1 (centres undefined),-3%
COC[C@@H]1CN(C(=O)c2cn3ccccc3n2)C[C@H]1c1ccncc1,-8%
CC(C)(C)CC(=O)N1CCCC(C(=O)Nc2cccc(-c3ccc(F)cc3)c2)C1 (centres undefined),-18%
CN(Cc1ccnn1C)C1CCCc2ccccc21 (centres undefined),i
SMILES,Pf Dd2 inh
CCCC(=O)N1Cc2ccccc2NC(=O)C12CCNC2 (centres undefined),31%[44.1 µM]
CNC(=O)[C@@H]1CN(C(=O)Cn2nc(C(F)(F)F)cc2C)C[C@H]1c1n[nH]c(C)n1,25%
COc1ccc(Cl)cc1CN(C)c1cc(C2CC(N)C2)ncn1 (centres undefined),10µM*
Cc1ccc(S(=O)(=O)c2nc(-c3cccc(C)c3)oc2N2CCN(c3ccccc3)CC2)cc1,10µM*
CCC(=O)NCCn1c(C)nc2cc(S(=O)(=O)N3CCOCC3)ccc21,0%
CNC(=O)N1CCC(C2CCN(C(=O)c3ccc(OC)nc3)C2)CC1 (centres undefined),-19%
COCCCNc1ncnc2sc3c(c12)CCN(Cc1cccnc1)C3,5µM*
COc1ccc(-c2cc(C[C@@H]3CC[C@H](O)[C@@H](CN(Cc4ccccc4OC)Cc4ccccc4OC)O3)no2)cc1,-19%
CC(C)CNC(=O)N1CC(Oc2ccccc2-c2nc(-c3ccccc3)no2)C1,-26%
CN(C)c1nc2c(c(=O)[nH]1)CCN(Cc1ccc(Cl)cc1)CC2,-4%[5.79 µM]
Cc1ccccc1CN1CCN(C(=O)CN2CCCC2=O)CC(O)C1 (centres undefined),1%
COCC(=O)N(C1CCOCC1)C1CCN(C(=O)c2ccncc2)CC1,10%
CC(C)N1C(=O)C(CC(=O)NCC2CCN(Cc3cccc(F)c3)CC2)=C2CCCCC21 (centres undefined),i
O=C(C1CCN(C(=O)N2CC3CC(C2)[C@H]2CCCC(=O)N2C3)CC1)N1CCN(c2ncccn2)CC1 (some centres undefined),i
COCC1CN(C(C)=O)CC12CCN(S(=O)(=O)c1ccc(C#N)cc1)CC2 (centres undefined),i
CC(C)CCNC(=O)CC1Sc2ncccc2N(C)C1=O (centres undefined),-20%
CCc1cc(N2CCCC(C(=O)c3sccc3C)C2)ncn1 (centres undefined),i
